Data reported in PubChem BioAssay (EPA / NIEHS).
Results filed as inconclusive are left out. The source made the active and inactive calls. The calls were made as follows: active = hit-call score of the fitted dose curve at least 0.9, where 1 is the maximum; inconclusive = response in the unintended direction; inactive = score below 0.9.

Target: Glycogen synthase kinase-3 beta (Homo sapiens) (UniProt P49841)
Assay: NVS_ENZ_hGSK3b: NovaScreen (NVS) Enzymatic Assay for human Glycogen Synthase Kinase-3 beta (GSK3b) (AID 2283165)
Description: NVS_ENZ_hGSK3b is a biochemical, single-readout assay that uses extracted gene-proteins in a cell-free assay. Measurements were taken 1 hour after chemical dosing in a 384-well plate.NVS_ENZ_hGSK3b is one of one assay component(s) measured or calculated from the NVS_ENZ_hGSK3b assay. It is designed to make measurements of enzyme activity, a form of enzyme reporter, as detected with fluorescence intensity signals by Fluorescence and electrophoretic mobility shift technology.Data from the assay component NVS_ENZ_hGSK3b was analyzed into 1 assay endpoint. This assay endpoint, NVS_ENZ_hGSK3b, was analyzed in the positive analysis fitting direction relative to DMSO as the negative control and baseline of activity. Using a type of enzyme reporter, loss-of-signal activity can be used to understand changes in the enzymatic activity as they relate to the gene GSK3B. Furthermore, this assay endpoint can be referred to as a primary readout, because this assay has produced multiple assay endpoints where this one serves a enzymatic activity function. To generalize the intended target to other relatable targets, this assay endpoint is annotated to the kinase intended target family, where the subfamily is serine/threonine kinase.
Binding assays used specific radioligands (tritiated, iodinated) with non-radioactive competitive displacement ligands in agonist or antagonist protocols (as indicated) and various reference compounds and inhibitors to titrate specific binding to receptors and transporters. Most enzyme assays (CYPs, kinases, phosphatases, proteases, HDACs) used recombinant protein and specific substrates (fluorescence mostly, some colorimetric and radioactive) and inhibitors, followed by a biochemical separation of substrate and product. All assays for the biochemical HTS were initially run in duplicate at a single concentration (10 uM for CYP450 assays and 25 uM for all others). Assay-chemical combinations meeting a pre-defined threshold (e.g., 30% inhibition and other criteria defined below) were then run in singleton concentration-response format with maximum concentration of 20 uM for CYPs and 50 uM for all others. Each assay was run with positive and negative controls, and concurrent controls on every plate. The follow-up (secondary) screen tested active chemical-pairs in concentration series, as well as a few additional assays not tested in the primary screen, some selected negative inactives, and several cases re-run in the concentration series for confirmatory purposes.

Chain of Glycogen synthase kinase-3 beta (Homo sapiens) (P49841 whole entry, looked up): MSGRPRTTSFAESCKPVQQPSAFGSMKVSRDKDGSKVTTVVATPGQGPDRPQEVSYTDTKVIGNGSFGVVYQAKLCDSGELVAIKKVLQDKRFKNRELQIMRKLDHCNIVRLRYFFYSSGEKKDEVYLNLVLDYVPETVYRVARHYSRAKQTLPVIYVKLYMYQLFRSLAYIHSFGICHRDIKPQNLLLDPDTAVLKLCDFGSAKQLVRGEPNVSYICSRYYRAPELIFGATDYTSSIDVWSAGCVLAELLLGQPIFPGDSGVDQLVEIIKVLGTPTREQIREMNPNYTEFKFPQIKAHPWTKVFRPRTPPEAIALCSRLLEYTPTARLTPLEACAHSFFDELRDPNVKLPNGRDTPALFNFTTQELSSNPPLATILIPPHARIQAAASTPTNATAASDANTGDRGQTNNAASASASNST

Compound	outcome
O=C(O)CN(CC(=O)O)CC(=O)O	inactive
S=c1[nH]c2ccccc2s1	inactive
CC1(C)C(=O)NC(=O)N1CO	inactive
CN(C)C(=O)NC1(c2ccccc2)CCN(CCC[C@]2(c3ccc(Cl)c(Cl)c3)CCCN(C(=O)c3ccccc3)C2)CC1	inactive
COC(=O)CCCC(=O)OC	inactive
CC(C)c1cccc(C(C)C)c1NC(=O)NS(=O)(=O)c1cc(C(C)(C)O)co1	inactive
Cc1occc(=O)c1O	inactive
CCCC(=O)O	inactive
COc1ccc(OC(F)(F)F)cc1CN[C@H]1CCCN[C@H]1c1ccccc1	inactive
O=NO	inactive
NC1CCCCC1	inactive
CCc1cc(C2=C(C(=O)O)N(c3ccccc3C(F)(F)F)S(=O)(=O)c3ccccc32)cc2c1OCO2	inactive
O=C(Oc1ccccc1)c1cccc(C(=O)Oc2ccccc2)c1	inactive
CCOCCOCCO	inactive
c1ccc2occc2c1	inactive
Nc1nc(=S)c2[nH]cnc2[nH]1	inactive
C/C=C/c1ccc(OC)cc1	inactive
C=CCc1ccc(OC)c(OC)c1	inactive
Oc1ccc(O)cc1	inactive
O=C1OC(c2ccc(O)cc2)(c2ccc(O)cc2)c2ccccc21	inactive
